Results from PubChem BioAssay (NCI).
This is part of a sample that, as a whole, favours compounds with a hit. Of some 79,000 tested, about 15% had one in any assay. Values without a mark were called inactive. Active and inactive are the calls of the source. Cut-off read from the data, not from the text of the source: active = growth inhibition above about 70%; inactive = the rest.

Legend:
[1] = NCI Yeast Anticancer Drug Screen. Data for the rad50 strain (AID 155);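 note: 0% = growth of vehicle-only cultures of the same strain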; details: S. cerevisiae rad50 strain growth inhibition, stronger effect = higher value
Method in brief: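 Growth of the mutant yeast was measured after compound exposure and referenced to vehicle-treated cultures.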

[2] = NCI Yeast Anticancer Drug Screen. Data for the mec2-1 strain (AID 157); details: S. cerevisiae mec2-1 strain, stronger effect = higher value
Method in brief: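 Test agents were screened against the mec2-1 yeast strain, with defined DNA repair or cell cycle alteration. Growth was scored as inhibition against vehicle-only controls.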

[3] = NCI Yeast Anticancer Drug Screen. Data for the sgs1 mgt1 strain (AID 161);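 note: 0% = growth of cultures given vehicle only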; details: S. cerevisiae sgs1 mgt1 strain, stronger effect = higher value
Method in brief: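 Test agents were incubated with a DNA-repair-mutant yeast strain. Growth was then read and compared against vehicle-treated controls.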

[4] = NCI Yeast Anticancer Drug Screen. Data for the cln2 rad14 strain (AID 165);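 note: 0% = growth equal to vehicle treated cultures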; details: S. cerevisiae cln2 rad14 strain, stronger effect = higher value
Method in brief: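 Growth of compound-exposed yeast (cln2 rad14 genotype) measured and expressed as inhibition relative to vehicle.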

[5] = NCI Yeast Anticancer Drug Screen. Data for the bub3 strain (AID 167); details: S. cerevisiae bub3 mutant strain, stronger effect = higher value
Method in brief: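 Whole-cell yeast assay. The mutant strain was incubated with compounds, and growth inhibition was determined by comparison with vehicle-treated cells.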

[6] = NCI Yeast Anticancer Drug Screen. Data for the mlh1 rad18 strain (AID 175); details: S. cerevisiae mlh1 rad18 strain growth inhibition, stronger effect = higher value
Method in brief: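 In this whole-cell yeast screen, a strain with altered DNA damage repair is challenged with compound, and its growth is measured against matched vehicle-treated controls.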

[7] = at 5.0 µM (retest, dose inferred, filed as 0.5)
[8] = at 50.0 µM (retest, dose inferred, filed as 5.0)

Compound	growth inhibition [1, 7]	growth inhibition [1, 8]	growth inhibition ([1]; at 50.0 µM)	growth inhibition [2, 7] [%]	growth inhibition [2, 8]	growth inhibition ([2]; at 50.0 µM)	growth inhibition [3, 7]	growth inhibition [3, 8]	growth inhibition ([3]; at 50.0 µM)	growth inhibition [4, 7]	growth inhibition [4, 8]	growth inhibition ([4]; at 50.0 µM)	growth inhibition [5, 7]	growth inhibition [5, 8]	growth inhibition ([5]; at 50.0 µM)	growth inhibition [6, 7]	growth inhibition [6, 8]	growth inhibition ([6]; at 50.0 µM)
C[Si](C)(C)CC(c1ccccc1)C(O)c1ccccc1 (stereo not given)	-7%	96% (active)	98.5% (active)	-4	98% (active)	97.8% (active)	-3%	98% (active)	98% (active)	0%	97% (active)	93.9% (active)	0%	98% (active)	98.7% (active)	1%	98% (active)	98.8% (active)
CCOC(=O)C(C(=O)OCC)C(=O)c1ccc2c(c1)OCO2	3%	83% (active)	52.4%	2	75% (active)	35.5%	5%	90% (active)	86.9% (active)	10%	21%	1.25%	7%	81% (active)	89.2% (active)	4%	94% (active)	60.4%
Cc1cccc(NC(=O)Oc2ccc(Cl)c3cccnc23)c1	75% (active)	99% (active)	88.5% (active)	57	99% (active)	88.7% (active)	97% (active)	99% (active)	91.8% (active)	95% (active)	99% (active)	89.9% (active)	82% (active)	67%	85.5% (active)	72% (active)	99% (active)	88.8% (active)
CCOC(=O)/C=C(\NC1CC(OC2C[C@](O)(C(C)=O)Cc3c(O)c4c(c(O)c32)C(=O)c2c(OC)cccc2C4=O)OC(C)C1O)C(=O)OCC (stereo not given in full)	44%	95% (active)	68.8%	28	97% (active)	74.3% (active)	40%	95% (active)	90.5% (active)	44%	92% (active)	88.7% (active)	43%	97% (active)	87.5% (active)	34%	96% (active)	87.5% (active)
Cc1ccc(S(=O)(=O)c2cc(O)c(O)c3ccc(Br)cc23)cc1	13%	97% (active)	79.5% (active)	9	98% (active)	98.5% (active)	16%	98% (active)	92.9% (active)	-1%	97% (active)	95.4% (active)	-4%	97% (active)	83.8% (active)	9%	97% (active)	97.9% (active)
Nc1nc(=O)[nH]c([O-])c1N=O.Nc1nc(=O)[nH]c([O-])c1N=O.[Ag+].[Ag+]	37%	-25%	96.8% (active)	44	-8%	98.7% (active)	63%	-28%	92.9% (active)	28%	-17%	98.8% (active)	76% (active)	-28%	99.2% (active)	36%	-21%	96.9% (active)
c1ccc(-n2ncc3ccc4cccn4c32)cc1	-4%	-2%	63.9%	3	9%	38.1%	-15%	40%	55%	-13%	25%	13.1%	17%	16%	91.3% (active)	12%	40%	47.7%
CC1(C)CC[C@]2(C(=O)O)[C@H](O)C[C@]3(C)C(=CC[C@@H]4[C@@]5(C)CC[C@H](OC6OCC(O)C(O)C6OC6OCC(O)C(O)C6OC6OCC(O)C(O)C6O)C(C)(C)[C@@H]5CC[C@]43C)[C@@H]2C1 (stereo not given in full)	5%	7%	51.9%	12	54%	57.1%	8%	33%	-13.4%	14%	100% (active)	54%	14%	100% (active)	48.8%	5%	53%	52%
COC1C(N)C(OC2C(Oc3cccc4c(O)c5c(=O)oc6ccc(C)c7c(=O)oc(c34)c5c67)OC(C)C(O)C2(C)O)OC(C)C1O (stereo not given)	12%	48%	26.8%	-6	8%	20.3%	29%	32%	23.1%	8%	36%	32%	19%	30%	19.4%	11%	15%	60.4%
N#CCc1ccc2c(c1)Sc1ccccc1O2	-159%	-54%	90.5% (active)	-49	-26%	31.8%	-58%	-13%	53%	-57%	-35%	-5.85%	-62%	-33%	50.2%	-122%	-45%	73.8% (active)
